Active and inactive are the calls of the source. Rule for the calls: active = hit-call score of the fitted dose curve at least 0.9, where 1 is the maximum; inactive = score below 0.9.
What was measured:
[1] = BSK_3C_SRB: Viability Assessment in the BioMAP Diversity Plus: 3C Assay (AID 2283023); settings: primary human endothelial cells (HUVEC);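 note: fitted both ways against DMSO so a hit may be signal rise or drop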
Outline: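 Primary human umbilical vein endothelial cells in the 3C system were read 24 h after compound dosing. Total protein was stained with 0.1% sulforhodamine B after 10% TCA fixation and read at 560 nm, with bidirectional fitting against DMSO as baseline.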

[2] = read-out: Matrix Metallopeptidase 1 (MMP1), MMP1 (gene 4312); test: BSK_BE3C_MMP1: BioMAP Diversity Plus: BE3C Assay for Matrix Metallopeptidase 1 (MMP1) Biomarker Activity (AID 2283024); settings: primary human bronchial epithelial cells; actives raise or lower the signal
Outline: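 ELISA measurement of MMP-1 after 24 h compound exposure of primary human bronchial epithelial cells. Changes in either direction fitted relative to DMSO; parallel SRB staining checked overt cytotoxicity.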

[3] = BSK_3C_Vis: BioMAP Diversity Plus: 3C Assay for Morphology Visualization (AID 2283025); settings: primary human endothelial cells (HUVEC);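 note: fitted both ways so gain or loss versus DMSO counts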;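 for AC50: light microscopy image of cell morphology used as background control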
Outline: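 Light-microscopy visualization of HUVEC cultures at 24 h post-treatment, with DMSO as baseline for bidirectional fitting.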

[4] = read-out: Pselectin, SELP (gene 6403); test: BSK_4H_Pselectin: BioMAP Diversity Plus: 4H Assay for Pselectin Biomarker Activity (AID 2283026); settings: primary human endothelial cells (HUVEC); actives raise or lower the signal
Outline: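 ELISA of surface P-selectin on HUVEC, 24 h after dosing, with parallel SRB staining (0.1% after 10% TCA fixation, 560 nm) for overt cytotoxicity. Activity fitted in both directions relative to DMSO.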

[5] = BSK_4H_SRB: Viability Assessment in the BioMAP Diversity Plus: 4H Assay (AID 2283027); settings: primary human endothelial cells (HUVEC);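 note: cells exposed to compound for 24 h before staining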;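 for AC50: curves fitted both ways versus DMSO so AC50 may be loss or gain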
Outline: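 Cytotoxicity readout: sulforhodamine B (0.1%) staining of total protein after 10% TCA fixation, measured at 560 nm in human umbilical vein endothelium at 24 h. DMSO set the baseline; fitting was bidirectional.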

[6] = BSK_BE3C_SRB: Viability Assessment in the BioMAP Diversity Plus: BE3C Assay (AID 2283028); settings: primary human bronchial epithelial cells;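 for AC50: fitted both ways so AC50 may mark signal gain or loss versus DMSO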
Outline: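 Human primary bronchial epithelial cells were exposed to test chemicals for 24 h. Total protein in parallel cultures was then measured by staining with 0.1% sulforhodamine B after 10% TCA fixation, with absorbance read at 560 nm. Activity was fitted bidirectionally against DMSO.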

[7] = read-out: Thrombomodulin, THBD (gene 7056); test: BSK_3C_Thrombomodulin: BioMAP Diversity Plus: 3C Assay for Thrombomodulin Biomarker Activity (AID 2283029); settings: primary human endothelial cells (HUVEC); actives raise or lower the signal
Outline: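 ELISA measurement of thrombomodulin on HUVEC surface 24 h after chemical dosing; activity fitted in both directions relative to DMSO vehicle.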

[8] = read-out: Urokinase-type plasminogen activator receptor (uPAR), PLAUR (gene 5329); test: BSK_4H_uPAR: BioMAP Diversity Plus: 4H Assay for Urokinase-type plasminogen activator receptor (uPAR) Biomarker Activity (AID 2283030); settings: primary human endothelial cells (HUVEC); actives raise or lower the signal
Outline: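 Primary human umbilical vein endothelial cells were exposed to chemical for 24 h before cell-surface uPAR was quantified by ELISA. Activity was fitted bidirectionally against the DMSO negative control baseline.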

[9] = read-out: Human Leukocyte Antigen - DR isotype (HLADR), HLA-DRA (gene 3122); test: BSK_BE3C_HLADR: BioMAP Diversity Plus: BE3C Assay for Human Leukocyte Antigen - DR isotype (HLADR) Biomarker Activity (AID 2283032); settings: primary human bronchial epithelial cells; actives raise or lower the signal
Outline: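 Cell-surface HLA-DR ELISA readout at 24 h after dosing in the BE3C primary human lung bronchial epithelial system; gain or loss of signal against DMSO, with parallel sulforhodamine B staining of total protein for overt cytotoxicity.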

[10] = read-out: Vascular cell adhesion molecule 1 (VCAM1), VCAM1 (gene 7412); test: BSK_4H_VCAM1: BioMAP Diversity Plus: 4H Assay for Vascular cell adhesion molecule 1 (VCAM1) Biomarker Activity (AID 2283033); settings: primary human endothelial cells (HUVEC); actives raise or lower the signal
Outline: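 VCAM-1 ELISA read 24 h after chemical dosing of HUVEC in the BioMAP 4H system, with gain or loss of signal fitted relative to DMSO. Parallel SRB staining (560 nm) checked overt cytotoxicity.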

[11] = read-out: Interferon-gamma inducible Protein 10 (IP10), CXCL10 (gene 3627); test: BSK_BE3C_IP10: BioMAP Diversity Plus: BE3C Assay for Interferon-gamma inducible Protein 10 (IP10) Biomarker Activity (AID 2283034); settings: primary human bronchial epithelial cells; actives raise or lower the signal
Outline: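 IP-10 quantified by ELISA in human primary bronchial epithelial cell cultures at 24 hours post-dosing. Gain or loss of signal fitted relative to DMSO; parallel SRB staining assessed overt cytotoxicity.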

[12] = read-out: Monokine induced gamma interferon (MIG), CXCL9 (gene 4283); test: BSK_BE3C_MIG: BioMAP Diversity Plus: BE3C Assay for Monokine induced gamma interferon (MIG) Biomarker Activity (AID 2283035); settings: primary human bronchial epithelial cells; actives raise or lower the signal
Outline: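 hu bronchial epithelial 1° cells, 24 h cpd; MIG by ELISA; bidirectional fit, DMSO = baseline.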

[13] = read-out: Transforming growth factor beta 1 (TGFb1), TGFB1 (gene 7040); test: BSK_BE3C_TGFb1: BioMAP Diversity Plus: BE3C Assay for Transforming growth factor beta 1 (TGFb1) Biomarker Activity (AID 2283036); settings: primary human bronchial epithelial cells; actives raise or lower the signal
Outline: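 ELISA readout of TGF-b1 from human lung bronchial epithelial primary cells, taken 24 h post-treatment. Gain or loss of signal fitted relative to DMSO baseline, with parallel SRB staining for overt cytotoxicity.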

[14] = read-out: Plasminogen activator inhibitor-1 (PAI1), SERPINE1 (gene 5054); test: BSK_BE3C_PAI1: BioMAP Diversity Plus: BE3C Assay for Plasminogen activator inhibitor-1 (PAI1) Biomarker Activity (AID 2283037); settings: primary human bronchial epithelial cells; actives raise or lower the signal
Outline: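 PAI-1 was measured by ELISA in human primary bronchial epithelial cultures 24 h after chemical dosing, with cytotoxicity checked by SRB total-protein staining in parallel cultures. Activity was fitted in both directions relative to DMSO.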

[15] = read-out: urokinase plasminogen activator (uPA), PLAU (gene 5328); test: BSK_BE3C_uPA: BioMAP Diversity Plus: BE3C Assay for urokinase plasminogen activator (uPA) Biomarker Activity (AID 2283038); settings: primary human bronchial epithelial cells; actives raise or lower the signal
Outline: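 Human primary bronchial epithelial cells were exposed to chemical for 24 h, then uPA levels were measured by ELISA. Responses were fitted bidirectionally against DMSO as negative control and baseline. Parallel SRB staining of total protein gauged overt cytotoxicity.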

[16] = read-out: Urokinase-type plasminogen activator receptor (uPAR), PLAUR (gene 5329); test: BSK_BE3C_uPAR: BioMAP Diversity Plus: BE3C Assay for Urokinase-type plasminogen activator receptor (uPAR) Biomarker Activity (AID 2283039); settings: primary human bronchial epithelial cells; actives raise or lower the signal
Outline: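 uPAR levels were measured by ELISA after 24 h compound treatment of primary human bronchial epithelial cells, fitted in both directions relative to DMSO. Parallel SRB staining served as the cytotoxicity read-out.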

[17] = read-out: Interleukin-6 (IL6), IL6 (gene 3569); test: BSK_CASM3C_IL6: BioMAP Diversity Plus: CASM3C Assay for Interleukin-6 (IL6) Biomarker Activity for (AID 2283040); settings: primary human coronary artery smooth muscle cells; actives raise or lower the signal
[18] = read-out: Tissue plasminogen activator (tPA), PLAT (gene 5327); test: BSK_BE3C_tPA: BioMAP Diversity Plus: BE3C Assay for Tissue plasminogen activator (tPA) Biomarker Activity (AID 2283041); settings: primary human bronchial epithelial cells; actives raise or lower the signal
Outline: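 tPA measured by ELISA 24 h after dosing human primary bronchial epithelial cells (BE3C system). Changes in either direction were fitted against DMSO. Parallel cultures were stained with SRB to flag overt cytotoxicity.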

[19] = read-out: Interleukin-8 (IL8), CXCL8 (gene 3576); test: BSK_CASM3C_IL8: BioMAP Diversity Plus: CASM3C Assay for Interleukin-8 (IL8) Biomarker Activity (AID 2283042); settings: primary human coronary artery smooth muscle cells; actives raise or lower the signal;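 note: IL-8 protein level quantified by ELISA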
[20] = read-out: Vascular endothelial growth factor receptor 2 (Homo sapiens) (UniProt P35968); test: BSK_4H_VEGFRII: BioMAP Diversity Plus: 4H Assay for Vascular endothelial growth factor receptor 2 (VEGFR2) Biomarker Activity (AID 2283031); settings: primary human endothelial cells (HUVEC); actives raise or lower the signal
Outline: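 Primary human umbilical vein endothelial cells in the BioMAP 4H system were dosed with test chemical, and 24 h later VEGFRII was measured by ELISA. Activity was fitted bidirectionally against DMSO as negative control and baseline.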

Measured: AC50

Cn1cnc2c1c(=O)[nH]c(=O)n2C
not listed: [20]
inactive: all other assays above

CCCCCCC(CCCCCCCCCCC(=O)OCC(COC(C)=O)OC(C)=O)OC(C)=O (stereo not given)
active: [9] 10 µM | [11] 11.4 µM | [12] 13.7 µM | [13] 7.57 µM | [14] 7.39 µM | [18] 3.58 µM
not listed: [15]
inactive: all other assays above

O=C1O[C@H]([C@H](O)CO)C(O)=C1O
inactive: all assays above

CCOCCOCCO
not listed: [15]
inactive: all other assays above

CC(COCC(C)OC(=O)c1ccccc1)OC(=O)c1ccccc1 (stereo not given)
inactive: all assays above

CCc1cc(C2=C(C(=O)O)N(c3ccccc3C(F)(F)F)S(=O)(=O)c3ccccc32)cc2c1OCO2
active: [2] 10.8 µM | [7] 10.2 µM
inactive: all other assays above

OCC(O)CO
inactive: all assays above

Cc1cc(Cc2ccc(N)c(C)c2)ccc1N
not listed: [15]
inactive: all other assays above

CC(C)(C)c1ccccc1
inactive: all assays above

Cc1c(C)c2c(c(C)c1O)CCC(C)(COc1ccc(CC3SC(=O)NC3=O)cc1)O2 (stereo not given)
inactive: [7] | [20] | [17] | [19]
active: [1] 17.3 µM | [2] 33.9 µM | [3] 20 µM | [4] 14 µM | [5] 23 µM | [6] 28.4 µM | [8] 28.6 µM | [9] 15.2 µM | [10] 31.8 µM | [11] 14.2 µM | [12] 31.8 µM | [13] 26.2 µM | [14] 14.7 µM | [15] 15.3 µM | [16] 29.6 µM | [18] 9.19 µM

CC(C)c1cccc(C(C)C)c1
inactive: all assays above

COc1ccc(OC(F)(F)F)cc1CN[C@H]1CCCN[C@H]1c1ccccc1
active: [1] 15 µM | [3] 3.29 µM | [5] 14.3 µM | [7] 17.8 µM | [8] 20 µM | [15] 20 µM
inactive: all other assays above

Oc1ccc(O)cc1
active: [2] 2.96 µM | [4] 20 µM | [10] 10.9 µM | [15] 7.83 µM
not listed: [20]
inactive: all other assays above

— PubChem BioAssay (EPA / NIEHS)
